Experimental data as given in PubChem BioAssay.

Legend:
[1] = tested on: Human papillomavirus type 1a protein E7 (residues 44-93); experiment: small molecules binding HPV E7 44-93 – biochemical, small-molecule microarray, residues 44-93, 635 nm fluorescence, primary screen (AID 1108); settings: fluorescence 635 nm, higher = more signal;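 note: E7 fragment applied at 1 µg/mL in TBST for 1 h at 4 C; score combines spot fluorescence with its signal to noise ratio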
[2] = hepatitis C replication reporter changes, two-sided – Huh7 cells, luciferase reporter, HCV replication inhibitor project, primary screen (AID 1109); settings: Huh7 HCV replicon luciferase reporter, 48 h; higher = more signal;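 note: huh7 hepatoma cells harbouring a luciferase neomycin HCV replicon reporter; luciferase luminescence as measure of HCV replicon replication; test concentration not given here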
[3] = target: Left-right determination factor 2 (Homo sapiens) (UniProt O00292); experiment: small molecules binding LEFTY2 protein – biochemical, small-molecule microarray, 635 nm fluorescence scan, primary screen (AID 1110); settings: higher = more signal
Left-right determination factor 2 (Homo sapiens), sequence (O00292 whole entry, looked up): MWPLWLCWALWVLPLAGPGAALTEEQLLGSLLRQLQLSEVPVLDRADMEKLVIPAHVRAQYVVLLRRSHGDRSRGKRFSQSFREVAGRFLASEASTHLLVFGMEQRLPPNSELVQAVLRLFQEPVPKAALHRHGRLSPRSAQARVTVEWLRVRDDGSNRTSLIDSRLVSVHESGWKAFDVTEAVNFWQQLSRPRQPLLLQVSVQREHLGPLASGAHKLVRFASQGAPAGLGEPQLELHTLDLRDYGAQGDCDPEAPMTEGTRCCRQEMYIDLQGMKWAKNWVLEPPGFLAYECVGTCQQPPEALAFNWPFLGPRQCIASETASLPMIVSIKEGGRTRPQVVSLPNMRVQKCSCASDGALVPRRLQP

[4] = target: Calmodulin-1 (Homo sapiens) (UniProt P0DP23); experiment: small molecules binding calmodulin-1 with EGTA – biochemical, small-molecule microarray, Cy5-labelled CALM1, profiling panel (AID 1111); settings: Cy5-CALM1 binding fluorescence, higher = more signal;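 note: labelled calmodulin applied in Tris saline Tween buffer holding calcium plus EGTA and DTT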
[5] = target: Calmodulin-1 (Homo sapiens) (UniProt P0DP23); experiment: small molecules binding Ca-loaded calmodulin-1 – biochemical, small-molecule microarray, Cy5-labelled CALM1, plus calcium, artefact control for SMM control-protein annotation, profiling panel (AID 1112); settings: Cy5-CALM1 binding fluorescence, higher = more signal;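 note: score merges spot fluorescence with signal to noise from triplicate slides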
[6] = probe aWnt5a binding to arrayed compounds – biochemical, biotinylated probe, 635/667 nm fluorescence, primary screen (AID 1113); settings: small-molecule microarray, higher = more signal;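 note: score merges 667 nm fluorescence intensity with signal-to-noise per printed feature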
[7] = probe aShh binding to arrayed compounds – biochemical, biotinylated probe, 635/667 nm fluorescence, primary screen (AID 1114); settings: small-molecule microarray, higher = more signal;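 note: probe is biotin-labelled aShh protein from a stem cell growth factor screen; measures binding of labelled protein to compounds printed on the slide; score merges feature fluorescence at 667 nm with signal-to-noise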
[8] = probe aNog binding to arrayed compounds – biochemical, biotinylated probe, 635/667 nm fluorescence, primary screen (AID 1115); settings: small-molecule microarray, higher = more signal;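 note: probe is biotinylated aNog protein used at 0.15 µg/mL for 1 h at 4 C; z-score combines 667 nm fluorescence of each spot with its signal to noise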
[9] = target: Torsin-1A-interacting protein 1 (Homo sapiens) (UniProt Q5JTV8); experiment: compound microarray binding of lysate hLAP1 – cell lysate, small-molecule microarray, COS7 lysate, 635/667 nm fluorescence, primary screen (AID 1116); settings: 635 nm fluorescence, higher = more signal
Torsin-1A-interacting protein 1 (Homo sapiens), sequence (Q5JTV8 whole entry, looked up): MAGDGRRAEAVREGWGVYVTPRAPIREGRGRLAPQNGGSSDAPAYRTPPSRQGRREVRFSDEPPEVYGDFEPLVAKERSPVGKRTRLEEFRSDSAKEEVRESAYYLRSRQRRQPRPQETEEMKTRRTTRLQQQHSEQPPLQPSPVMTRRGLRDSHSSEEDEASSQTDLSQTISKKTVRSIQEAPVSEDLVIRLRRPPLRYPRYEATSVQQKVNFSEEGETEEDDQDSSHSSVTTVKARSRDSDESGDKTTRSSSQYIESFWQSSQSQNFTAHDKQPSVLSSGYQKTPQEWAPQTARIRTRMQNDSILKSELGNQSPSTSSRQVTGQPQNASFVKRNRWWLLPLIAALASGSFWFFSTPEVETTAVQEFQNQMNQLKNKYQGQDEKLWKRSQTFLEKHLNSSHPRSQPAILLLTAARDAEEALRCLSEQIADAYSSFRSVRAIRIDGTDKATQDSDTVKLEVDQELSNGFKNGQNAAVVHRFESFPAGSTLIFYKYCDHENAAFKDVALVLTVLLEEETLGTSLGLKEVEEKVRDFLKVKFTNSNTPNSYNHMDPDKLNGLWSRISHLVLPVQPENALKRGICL

[10] = target: Alpha-bungarotoxin (Bungarus multicinctus) (UniProt P60615); experiment: compounds binding labelled alpha-BTX control protein – biochemical, small-molecule microarray, Alexa647 label, 635/667 nm fluorescence, artefact control for SMM control protein annotation, profiling panel (AID 1117); settings: alpha-BTX-A647 binding fluorescence, higher = more signal
Alpha-bungarotoxin (Bungarus multicinctus), sequence (P60615 whole entry, looked up): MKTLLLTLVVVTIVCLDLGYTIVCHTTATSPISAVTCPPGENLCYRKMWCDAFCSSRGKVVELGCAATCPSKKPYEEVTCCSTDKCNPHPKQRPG

Row | Structure (SMILES) | composite z-score [1] | z-score [2] | composite z-score [3] | composite z-score [4] | composite z-score [5] | composite z-score [6] | composite z-score [7] | composite z-score [8] | composite z-score [9] | composite z-score [10]
1 | O=C(O)[C@@H]1C[C@@H]2C(=O)N3CCC[C@H]3C(=O)N2[C@@H]1c1ccc(O)cc1 | 1.05 | 3.97 | 0.48 | 0.271 | 0.204 | -0.0701 | -0.0289 | -0.226 | 0.343 | 0.964
2 | O=C1N(Cc2ccccc2)c2ccccc2C[C@]12N=C(c1ccc(OCCCO)cc1)O[C@@H]2c1ccccc1 | 0.732 | -3.02 | 0.133 | 0.51 | -0.249 | -0.0179 | -0.332 | -0.356 | -0.0883 | 0.743
3 | CC(CO)N1C(=O)[C@@H]2[C@H]3C(=O)OCC=C[C@H]3OC23C=CCN(Cn2nnc4ccccc42)C(=O)[C@@H]13 (stereo not given in full) | -0.931 | 0.0368 | -1.4 | -0.196 | 0.0507 | -0.13 | -0.117 | 0.0517 | -0.607 | -0.975
4 | COc1ccccc1CN1C(=O)c2ccccc2[C@](Cc2ccccc2I)(C(=O)O)[C@@H]1c1ccc(CO)cc1 | 1.42 | -0.127 | 0.717 | 1.36 | 0.477 | -0.123 | 0.336 | 0.182 | 0.152 | 1.21
5 | COc1cc(C(O)C2C=CC3C(=O)N(C)C(=O)C3N2Nc2ccccc2)cc(OC)c1OC (stereo not given) | 0.1 | 0.461 | -0.129 | 1.8 | 0.661 | 0.233 | 0.0725 | 2.22 | 1.3 | 0.469
6 | CCC1=C2CN(Cc3ccccc3)[C@@H](C(=O)Cc3ccccc3)C2C=CCC1 (stereo not given in full) | 1.4 | -0.618 | 0.133 | -0.0133 | -0.429 | -0.124 | -0.211 | -0.185 | 0.0878 | 0.0601
7 | [N-]=[N+]=Nc1ccccc1C[C@]1(C(=O)NCCN2CCOCC2)COC(c2ccc(OCCCO)cc2)=N1 | 1.4 | -1.92 | 0.795 | 0.76 | -0.553 | -0.349 | -0.221 | 0.624 | 0.101 | 0.536
8 | CCCCC(=C=CC[C@H](O)c1ccc(OCCO)cc1)CCO | 0.656 | -1.1 | -0.917 | -0.333 | -0.404 | -0.124 | -0.154 | -0.0007 | 0.92 | -0.322
9 | COCCCNC(=O)[C@@H]1c2ccccc2C(=O)N(C(C)C)[C@H]1c1ccc(CO)cc1 | -1.72 | -0.183 | 0.0506 | 0.355 | 0.254 | -0.0828 | -0.221 | -0.1 | 0.846 | 0.886
10 | COC(=O)C(CC#Cc1ccc2c(c1)[C@]1(C(=O)N2)[C@H](c2ccc(O)cc2)N2[C@H](c3ccccc3)[C@H](c3ccccc3)OC(=O)[C@H]2[C@@H]1C(=O)NC[C@H](O)c1ccccc1)C(=O)OC | 0.829 | -1.04 | 0.337 | 0.175 | -0.102 | -0.0606 | -0.0709 | 0.0169 | 1.24 | 0.624
11 | C=CCNC(=O)[C@@H]1[C@H]2C(=O)O[C@H](c3ccccc3)[C@H](c3ccccc3)N2[C@H](c2ccc(OCCO)cc2)[C@@]12C(=O)N(C(=O)OCCOC)c1ccc(C#Cc3ccc(OC)cc3)cc12 | 1.01 | -1.14 | 0.399 | 1.6 | 0.169 | -0.27 | -0.291 | -0.272 | 0.229 | 1.22
12 | CC(C)[Si](C#CCCCC#N)(O[C@H](c1ccccc1)c1cn(Cc2ccccc2)nn1)C(C)C | 0.157 | -0.147 | -0.0465 | -0.321 | -0.458 | -0.252 | 0.0469 | 0.111 | 0.439 | -0.199
13 | O=C(Cc1ccccc1)[C@H]1C2C=CCCC(c3ccccc3)=C2CN1Cc1ccccc1 (stereo not given in full) | -0.75 | -0.576 | 0.174 | -0.185 | -0.354 | -0.0566 | -0.124 | 0.0326 | 0.163 | -0.0051
14 | COc1cc2c(cc1O)C=[N+](Cc1sc3ccccc3c1Cl)CC2 | -0.429 | -1.57 | 0.324 | -0.0659 | 0.0401 | -0.0403 | -0.0626 | 0.162 | 0.25 | 0.252
15 | COc1ccc([Si](C)(C)[C@@H]2[C@@H](CCO)O[C@]3(C(=O)N(Cc4cccc(NC(=O)[C@H](C)O)c4)c4ccccc43)[C@H]2C)cc1 | 1.36 | -5.17 | 0.0544 | 0.953 | -0.204 | 0.0998 | 0.223 | 0.638 | 0.999 | 0.756
16 | CCCNC(=O)[C@@]1(Sc2ccc(C)cc2)CC(=O)N(C2Cc3ccccc3C2)[C@@H]1c1ccc(CO)cc1I | 1.08 | -1.65 | 0.698 | 0.183 | 0.497 | 0.0932 | -0.221 | 1.17 | 0.604 | 0.161
17 | CC(C)c1ccc(NN2C(C(O)c3ccc(F)cc3)C=CC3C(=O)N(c4ccccc4)C(=O)C32)cc1 (stereo not given) | 1.44 | -0.619 | 0.397 | 1.24 | -0.0298 | 0.105 | 0.246 | 1.75 | 0.305 | 1.39

Row | Structure (SMILES) | composite z-score [1] | z-score [2] | composite z-score [3] | composite z-score [4] | composite z-score [5] | composite z-score [6] | composite z-score [7] | composite z-score [8] | composite z-score [9] | composite z-score [10]
18 | CCCCCCc1nc(Cc2cc(OC)c(OC)c(OC)c2)cc2c1[Si](C(C)C)(C(C)C)OC2 | -0.457 | -1.96 | 0.186 | -0.112 | -0.302 | -0.0462 | -0.214 | -0.174 | -0.136 | -0.0869
19 | Cc1ccc(S[C@]2(C(=O)NCCN3CCOCC3)CC(=O)N(Cc3ccccc3Cl)[C@@H]2c2ccc(CO)cc2I)cc1 | 0.772 | -1.25 | -1.45 | 0.0002 | 0.154 | 0.522 | 0.464 | 2.2 | 2.35 | -0.903
20 | C=CCN1Cc2ccccc2[C@@H]2OC(c3ccc(OCCCO)cc3)=N[C@]2(CC=C)C1=O | 0.139 | -1.43 | 0.718 | 0.698 | -0.0856 | 0.128 | 0.0469 | 0.634 | 2.02 | 2.04
21 | CC1CC/C=C\[C@H]2OC34C=CCN(Cc5ccccc5)C(=O)[C@H]3N(C(CO)C(C)C)C(=O)[C@@H]4C2C(=O)O1 (stereo not given in full) | -0.376 | -0.386 | -0.369 | -0.862 | -0.528 | -0.176 | -0.0709 | -0.12 | 0.344 | -0.677
22 | CCOC(=O)C1=C[C@@H](C(C)C)N(S(=O)(=O)c2ccc(C)cc2)[C@H]1c1ccc(C(F)(F)F)cc1 | 1.4 | -0.972 | 0.499 | 1.07 | -0.0824 | -0.0607 | 0.296 | 0.868 | 0.76 | 1.06
23 | CC(c1ccccc1)C(O)C1C=CC2C(=O)N(C)C(=O)C2N1Nc1ccccc1 (stereo not given) | 1.23 | -0.684 | -0.541 | 2 | 0.735 | 0.157 | 0.208 | 0.462 | 0.694 | 2.06
24 | CCCCC=C[C@@H](NC(=O)OCc1ccccc1Cl)c1ccccc1 | 1.4 | -0.0468 | 0.39 | 1.35 | 1 | 1.08 | 1.97 | 3.06 | 0.28 | 0.922
25 | COC(=O)[C@@]1(Cc2ccc(OC)cc2)[C@H]2c3cc(C(=O)N(C)C)n(Cc4ccc(OC(F)(F)F)cc4)c3C[C@H]2CN1C(=O)c1ccccc1 | 0.38 | -3.63 | -0.0954 | 0.417 | 0.267 | -0.0807 | 0.337 | 0.196 | 1.58 | -0.114
26 | CC(C)NC(=O)[C@@]1(C)c2ccccc2C(=O)N(Cc2ccc(OC(F)(F)F)cc2)[C@H]1c1ccc(CO)cc1 | 0.0959 | -0.706 | -1.49 | -0.43 | 0.495 | -0.124 | -0.0833 | -0.472 | -0.284 | -0.94
27 | C=C[C@H](C)[C@H](OC(=O)Nc1ccc(SC)cc1)c1ccc(OCCO)cc1 | 0.248 | -1.19 | -0.0482 | 0.272 | -0.037 | -0.183 | 0.142 | 0.576 | 1.6 | 1.58
28 | O=c1cccc(-c2ccc([N+](=O)[O-])cc2)o1 | 0.79 | -0.885 | 0.37 | -0.273 | -0.389 | 0.0775 | 0.199 | -0.208 | 1.11 | 0.38
29 | Cn1cccc1C(O)C1C=CC2C(=O)N(c3ccccc3)C(=O)C2N1Nc1ccccc1 (stereo not given) | 1.09 | -0.36 | 0.739 | 1.69 | 0.405 | 0.181 | -0.0578 | 0.977 | 1.31 | 1.68
30 | CC(C)C(CO)N1C(=O)[C@@H]2C3C(=O)OCCC/C=C\[C@H]3OC23C=CCN(Cn2nnc4ccccc42)C(=O)[C@@H]13 (stereo not given in full) | 1.32 | 0.236 | -0.874 | -0.42 | 0.0878 | -0.202 | -0.229 | 0.407 | 1.92 | -1.15
31 | C=CCC(OC(C)=O)[C@@H]1[C@@H](N(Cc2cc3ccccc3o2)C(=O)Cc2ccc(F)cc2)c2cc(OCCCO)ccc2N1C(=O)Cc1ccc2ccccc2c1 (stereo not given in full) | -0.266 | 0.185 | -0.537 | 0.0637 | 0.34 | -0.147 | 0.0639 | -0.136 | 0.0568 | 0.317
32 | [N-]=[N+]=Nc1ccccc1C[C@]1(C(=O)N2CCOCC2)COC(c2ccc(OCCCO)cc2)=N1 | 1.41 | -1.72 | -0.253 | 0.201 | -0.554 | 0.0317 | 0.14 | -0.527 | 1.08 | 0.664
33 | [N-]=[N+]=NCc1ccccc1[C@H]1OC(c2ccc(OCCCO)cc2)=N[C@@]1(Cc1ccccc1N=[N+]=[N-])C(=O)NCC(O)CO (stereo not given in full) | 1.46 | -1.75 | -0.591 | 1.33 | 0.734 | 0.112 | 0.28 | 1.63 | 1.48 | 1.08
34 | CC[C@@H]1O[Si](C(C)C)(C(C)C)c2c1cc(-c1cc(C)c(OC)c(C)c1)nc2-c1ccc(Oc2ccccc2)cc1 | -0.871 | -0.748 | -0.389 | -0.162 | 0.0543 | -0.117 | -0.299 | -0.103 | -0.386 | 0.0748
